Laboratory results published in PubChem BioAssay (EPA / NIEHS).
Inconclusive results are not listed. The source made the active and inactive calls. Rule for the calls: active = hit-call score of the fitted dose curve at least 0.9, where 1 is the maximum; inconclusive = response in the unintended direction; inactive = score below 0.9.

Legend:
[1] = biological target: Cellular tumor antigen p53 (Homo sapiens) (UniProt P04637); assay: TOX21_p53_BLA_p2_ratio: Tox21 HCT-116 p53 Agonism Beta-lactamase Assay, Ratio, Phase 2 (AID 2283592)
Sequence of Cellular tumor antigen p53 (Homo sapiens) (P04637 whole entry, looked up): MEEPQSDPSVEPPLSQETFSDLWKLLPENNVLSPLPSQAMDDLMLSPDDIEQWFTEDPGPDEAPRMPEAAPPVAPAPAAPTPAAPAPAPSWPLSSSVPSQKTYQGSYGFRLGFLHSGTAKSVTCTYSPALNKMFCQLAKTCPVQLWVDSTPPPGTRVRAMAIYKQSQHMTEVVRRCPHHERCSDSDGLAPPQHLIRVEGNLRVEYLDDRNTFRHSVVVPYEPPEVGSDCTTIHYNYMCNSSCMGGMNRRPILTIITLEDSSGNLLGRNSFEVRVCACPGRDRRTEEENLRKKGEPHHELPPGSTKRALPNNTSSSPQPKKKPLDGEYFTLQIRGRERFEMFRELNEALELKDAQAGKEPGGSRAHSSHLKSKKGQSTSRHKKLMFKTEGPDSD
Summary of the method: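 Read-out is the blue/green (460/530 nm, 405 nm excitation) ratio after 2 h CCF4-AM loading, fitted as gain versus DMSO. Compounds, pinned at 217-fold dilution from DMSO stocks, stayed 16 h on HCT-116 beta-lactamase reporter cells seeded 5 h earlier.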

[2] = TOX21_p53_BLA_p3_viability: Viability Assessment in the Tox21 HCT-116 p53 Agonism Beta-lactamase Assay, Phase 3 (AID 2283593);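 note: cells exposed to compound for 16 h before reading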
Summary of the method: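 Cellular ATP was quantified by CellTiter-Glo luminescence, read after 30 min at room temperature. Beforehand, HCT116 cells (4000/well) received compound 5 h post-seeding, 217-fold diluted from DMSO, then incubated 16 h at 37C.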

[3] = biological target: Cellular tumor antigen p53 (Homo sapiens) (UniProt P04637); assay: TOX21_p53_BLA_p3_ratio: Tox21 HCT-116 p53 Agonism Beta-lactamase Assay, Ratio, Phase 3 (AID 2283596)
Summary of the method: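 Cells were seeded at 4000/well, rested 5 h at 37C, then dosed with DMSO compound solutions (217-fold dilution) for 16 h. CCF4-AM substrate was loaded for 2 h at room temperature, and the 460/530 nm emission ratio was fitted for gain of signal versus DMSO.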

[4] = TOX21_p53_BLA_p4_viability: Viability Assessment in the Tox21 HCT-116 p53 Agonism Beta-lactamase Assay, Phase 4 (AID 2283597);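 note: hits lower the luminescence signal meaning cytotoxicity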
Summary of the method: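 Cytotoxicity as reduced cellular ATP (CellTiter-Glo luminescence, 30 min room temperature), measured in the same wells following the CCF4 FRET p53 reading. Human HCT-116 cells received compounds in DMSO (217-fold dilution) for 16 h.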

[5] = TOX21_p53_BLA_p5_viability: Viability Assessment in the Tox21 HCT-116 p53 Agonism Beta-lactamase Assay, Phase 5 (AID 2283600)
Summary of the method: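 Viability came from CellTiter-Glo ATP luminescence, read after 30 min at room temperature. Before this, HCT-116 p53-bla cells (4000/well) had 16 hours of compound exposure at 37C, with DMSO stocks diluted 217-fold on transfer.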

[6] = biological target: Cellular tumor antigen p53 (Homo sapiens) (UniProt P04637); assay: TOX21_p53_BLA_p4_ratio: Tox21 HCT-116 p53 Agonism Beta-lactamase Assay, Ratio, Phase 4 (AID 2283601)
Summary of the method: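 Signal is the blue/green (460nm/530nm) ratio of cleaved versus uncleaved CCF4-AM substrate, read after 2 h substrate loading. Cells were HCT116 carrying the p53-responsive beta-lactamase reporter, dosed 16 h at 37C, 5% CO2; CellTiter-Glo measured in parallel.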

[7] = biological target: Cellular tumor antigen p53 (Homo sapiens) (UniProt P04637); assay: TOX21_p53_BLA_p5_ratio: Tox21 HCT-116 p53 Agonism Beta-lactamase Assay, Ratio, Phase 5 (AID 2283599)
Summary of the method: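 Beta-lactamase reporter ratio (blue 460 nm over green 530 nm, 405 nm excitation) after 2 h CCF4-AM loading, in HCT-116 cells exposed 16 h at 37 C to compounds pinned at 217-fold dilution. Increases relative to DMSO baseline scored.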

Measured: AC50

CCCC(CC)CCCCCCCN (stereo unspecified)
active: [2] 81 µM | [3] 79.2 µM
not listed: [7]
inactive: all other assays above

O=S(O)(O)=S
not listed: [7]
inactive: all other assays above

Oc1ccc(Sc2ccc(O)cc2)cc1
active: [1] 69.4 µM | [3] 69.8 µM | [7] 70.4 µM
inactive: [2] | [4] | [6]

CC(CCc1ccc(O)cc1)NCCc1ccc(O)c(O)c1 (stereo unspecified)
active: [6] 43.6 µM
inactive: [1] | [2] | [3] | [4]

CCCCC(CC)CN (stereo unspecified)
not listed: [5] | [7]
inactive: all other assays above

CN1[C@@H]2CC[C@H]1CC(OC(c1ccccc1)c1ccccc1)C2 (stereo partly specified)
not listed: [7]
inactive: all other assays above

O=C(O)c1nc(=O)[nH]c(=O)[nH]1
not listed: [7]
inactive: all other assays above

COC(=O)CCc1ccc(OCC(O)CNC(C)C)cc1 (stereo unspecified)
not listed: [6] | [7]
inactive: all other assays above

O=C(O)Cc1ccc(CCNS(=O)(=O)c2ccc(Cl)cc2)cc1
not listed: [7]
inactive: all other assays above

O=S(O)CO
not listed: [5]
inactive: all other assays above

COc1ccc(C=CC(=O)OCCC(C)C)cc1
not listed: [6] | [7]
inactive: all other assays above

O=Cc1ccccc1[N+](=O)[O-]
active: [1] 70.6 µM | [7] 68 µM
not listed: [4]
inactive: all other assays above

Cc1occc1SSc1ccoc1C
not listed: [4] | [6]
inactive: all other assays above

CC[C@H](C)[C@H](N)C(=O)O
inactive: [1] | [2] | [3] | [7]

CCCCCCCCOCCC#N
not listed: [4]
inactive: all other assays above

COc1ccc(C(=O)c2ccc(C)cc2)c(O)c1
not listed: [4]
inactive: all other assays above

CCn1nc(C(=O)O)c(=O)c2cc3c(cc21)OCO3
not listed: [4]
inactive: all other assays above

O=C1CC2(CCCC2)CC(=O)N1CCNCC1COc2ccccc2O1 (stereo unspecified)
not listed: [4]
inactive: all other assays above

COCC(C)OC(C)=O (stereo unspecified)
not listed: [4] | [6]
inactive: all other assays above

CCOc1cc(CC(=O)N[C@@H](CC(C)C)c2ccccc2N2CCCCC2)ccc1C(=O)O
not listed: [5] | [7]
inactive: all other assays above

CC(=O)CC(=O)Nc1ccc2[nH]c(=O)[nH]c2c1
inactive: [1] | [2] | [3] | [7]

NCC(=O)O
not listed: [4] | [6]
inactive: all other assays above

O=C(O)/C=C/c1ccc(Cn2ccnc2)cc1
not listed: [4]
inactive: all other assays above

CCCCNc1ccc(C(=O)OCCN(C)C)cc1
not listed: [4]
inactive: all other assays above

C[N+]12CCC(CC1)C(OC(=O)C(O)(c1ccccc1)c1ccccc1)C2 (stereo unspecified)
not listed: [5] | [7]
inactive: all other assays above

CC(C)CC(C)(N)C#N (stereo unspecified)
not listed: [4]
inactive: all other assays above

C=CC1CO1 (stereo unspecified)
not listed: [4]
inactive: all other assays above

CN(C)CCOCCN(C)CCO
inactive: [1] | [2] | [3] | [7]

O=C(O)C(=O)Cc1c[nH]c2ccccc12
not listed: [4]
inactive: all other assays above

CC(C)(C)NCC(O)c1ccc(O)c(CO)n1 (stereo unspecified)
not listed: [4]
inactive: all other assays above

O=C(O)c1ccncc1
not listed: [4]
inactive: all other assays above

CCCCOC(=O)/C=C\C(=O)OCCCC
not listed: [4] | [6]
inactive: all other assays above
